These results are taken from PubChem BioAssay AID485270 (The Scripps Research Institute Molecular Screening Center, 2010).

Molecules are shown by their SMILES. Among all 330,000 compounds or so, about 5,800 (1.8%) were called active. The list comes from a sample in which actives are over-represented; it also holds similar structures and randomly drawn compounds. Unmarked numbers belong to inactive results. No stated cut-off is given here; in the data, active means inhibition mostly above about 38% (no sharp cut-off); inactive means mostly below about 40%.

The target in this assay is Orexin/Hypocretin receptor type 1 (Homo sapiens) (UniProt O43613). In words: blocks the human orexin 1 receptor (AID 485270).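 Further: 0% = agonist challenge alone and 100% = reference antagonist.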 Particulars: OX1R-expressing cells, FRET antagonist read-out; at 6.6 µM; hits give high values.
Chain of Orexin/Hypocretin receptor type 1 (Homo sapiens) (O43613 whole entry, looked up): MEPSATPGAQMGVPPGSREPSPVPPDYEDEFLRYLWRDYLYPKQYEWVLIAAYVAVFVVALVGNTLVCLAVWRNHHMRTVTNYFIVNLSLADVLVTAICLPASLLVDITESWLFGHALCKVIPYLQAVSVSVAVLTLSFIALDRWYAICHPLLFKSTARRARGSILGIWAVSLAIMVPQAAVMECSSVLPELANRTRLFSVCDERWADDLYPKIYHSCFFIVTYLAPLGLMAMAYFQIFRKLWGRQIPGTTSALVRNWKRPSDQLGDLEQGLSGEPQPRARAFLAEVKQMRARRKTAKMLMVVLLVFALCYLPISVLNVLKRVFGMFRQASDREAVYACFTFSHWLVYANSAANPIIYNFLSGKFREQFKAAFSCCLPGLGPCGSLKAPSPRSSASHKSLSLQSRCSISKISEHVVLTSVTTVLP
In general, inhibition refers to the relative decrease from the control value, in per cent. Regarding `CCCCOc1ccc(N(CC(=O)NC(C)C)C(=O)CCC(=O)Nc2ccccn2)cc1`, the inhibition was 4.64%.

As to `CC(=O)Nc1ccc(NC(=O)COC(=O)C2CCC(C(C)(C)C)CC2)cc1` (stereo unspecified), the inhibition was 7.49%.

As for `CC(C)(C)OC(=O)C[C@H]1C/C=C\C[C@@H](CC(=O)N[C@H](CO)Cc2ccccc2)C(=O)NC[C@@H](c2ccccc2)OC1=O`, the inhibition was 8.19%.

For the molecule `CC(C)(C)OC(=O)C[C@@H]1C/C=C\C[C@@H](CC(=O)NCCO)C(=O)N[C@H](Cc2c[nH]c3ccccc23)COC1=O`, the inhibition was 3.99%.

As to `Cn1nnc2cc(C(=O)NCCC3=CCCCC3)ccc21`, the inhibition was 20.7%.

Take `Nc1[nH][nH]c(=O)c1N=Nc1ccc2c(c1)OCO2`: the inhibition was 84.8% (active).

With `COc1ccc(NC(=O)N(C)C[C@H]2Oc3ccc(NC(=O)C4CC4)cc3C(=O)N([C@H](C)CO)C[C@@H]2C)cc1`, the inhibition was 9.29%.

As for `Cc1ccccc1SCC(=O)OCC(=O)N1CC(=O)Nc2ccccc21`, the inhibition was 0.4%.

`Cc1cc(-c2ccc(C)c(S(=O)(=O)NC(C)Cc3ccco3)c2)on1` (stereo unspecified): the inhibition is 46% (active).

For `COc1ccc(C(=O)OCC(=O)c2ccc(C)c(S(=O)(=O)N3CCOCC3)c2)cc1OC`, the inhibition was 27.8%.

Regarding `Cc1c(C(=O)Nc2cccc(S(=O)(=O)N3CCOCC3)c2)oc2ccccc12`, the inhibition is 24.2%.

Take `COc1cc2c(-c3ccc4c(c3)OCO4)c(-c3ccsc3)oc(=O)c2cc1OC`: the inhibition was 16.2%.

`CCN(C(=O)COC(=O)c1ccccc1O)c1cccc2ccccc12`: the inhibition is 4.23%.

Take `CS(=O)(=O)n1nc(-c2ccco2)nc1N`: the inhibition is -7.64%.

For `C[C@@H]1CN([C@@H](C)CO)C(=O)c2cccc(NS(=O)(=O)c3ccc(F)cc3)c2O[C@H]1CN(C)C(=O)NC1CCCCC1`, the inhibition is 11.9%.

Regarding `C[C@H]1COC(=O)[C@H](CC(=O)OC(C)(C)C)C/C=C\C[C@@H](CC(=O)N[C@H](CO)Cc2ccccc2)C(=O)N1`, the inhibition is 0.64%.

Regarding `Cn1c(N)c(C(=O)COC(=O)c2ccc3ccccc3c2)c(=O)n(C)c1=O`, the inhibition is 44.9% (active).

Regarding `N#CC(=C1CCCC1)c1nc(-c2ccc(Cl)cc2)cs1`, the inhibition is 20.1%.

Turning to `Cc1ccc(C(=O)NCC(=O)NC2CC2)cc1`, the inhibition was -0.69%.

As to `CC[C@]1(C(=O)OC)[C@H]2C(=O)N(Cc3ccccc3)C(=O)[C@H]2[C@H]2CN=C(SCc3ccc(Cl)cc3)N21`, the inhibition was 4.24%.

On to `Oc1ccc2ccccc2c1N=Nc1nccs1`, for which the inhibition was 99.3% (active).

In the case of `C=CCC[C@H](Cc1ccc(F)cc1)C(=O)OC[C@@H](NC(=O)[C@@H](CC=C)CC(=O)N[C@H](CO)Cc1ccccc1)C(C)(C)C`, the inhibition was -2.5%.

For the molecule `CCOC(=O)C1=C(C)N(C[C@@H]2CC[C@@H](Cc3ccc(-c4ccccc4)cc3)O2)C(=O)NC1c1ccc([N+](=O)[O-])cc1` (stereo partly specified), the inhibition is 5.68%.

On to `COc1cc(C(=O)NC2CCN(C)CC2)ccc1Nc1ncc2c(n1)N(C1CCC(O)CC1)CCC(=O)N2C` (stereo unspecified), for which the inhibition is 5.47%.

Take `CC[C@@H](C)[C@@H]1CN([C@@H](C)CN2CCC[C@H]2CN2C(N)=NC[C@H]2C(C)C)C(=N)N1CCc1ccc(Cl)c(Cl)c1`: the inhibition is -3.86%.

Turning to `CC[C@]12c3[nH]c4cc(CCC(=O)N(C)C)ccc4c3CCN1C(=O)[C@@H](CC(=O)NCCCN(C)C)C[C@@H]2C(=O)N1CCN(C(=O)c2ccco2)CC1`, the inhibition is -2.47%.

On to `CC(C)OCCCNc1ncnc2c1[nH]c1ccc(F)cc12`, for which the inhibition is 64.8% (active).

As for `Fc1ccc2cnc(-c3ccccc3)cc2c1`, the inhibition was 1.78%.

Consider `CCN(CC)CCN1C(=O)C(=O)/C(=C(/O)c2ccc(OC)c(OC)c2)C1c1ccccn1` (stereo unspecified), for which the inhibition was 51.5% (active).

On to `C=C1c2cccc(OC)c2O[C@H](C(=O)OCC)[C@@H]1CCCCCC`, for which the inhibition is 1.8%.

Take `CC(=O)c1c(C)[nH]c(C(=O)COC(=O)c2cccs2)c1C`: the inhibition was 15%.

Take `Cc1[nH]n(-c2ccccc2)c(=O)c1/C=N/NC(=O)c1ccoc1C`: the inhibition was 17.4%.

As to `COc1ccc(C)cc1-n1nnnc1SCc1nc2ccccc2c(=O)[nH]1`, the inhibition is 35.5%.

Turning to `Cc1cccc(NC(=O)CSc2nc3[nH]ncc3c(=O)[nH]2)c1`, the inhibition was 10.4%.

For `Cc1cccc(NC(=O)C2CCN(S(=O)(=O)c3cccc4cccnc34)CC2)c1`, the inhibition is 7.8%.

In the case of `COc1cccc(CC2(CO)CCCN(Cc3nc(-c4cccs4)oc3C)C2)c1` (stereo unspecified), the inhibition is 45% (active).

As to `O=C(CC1SC(N2CCOCC2)=NC1=O)Nc1ccccc1F` (stereo unspecified), the inhibition is -1.73%.

Turning to `O=C(Nc1cc(S(=O)(=O)N2CCOCC2)ccc1N1CCOCC1)c1c(F)cccc1Cl`, the inhibition is 8.73%.

For the molecule `O=C1N=C(N2CCCC2)S/C1=C\c1cccc(Br)c1`, the inhibition was 35.7%.

As to `O=C(NCCN1CCOCC1)c1cc(-c2cccs2)nc2ccccc12`, the inhibition is 18.8%.

`Cc1cc(C)nc(N/N=C/c2ccc([N+](=O)[O-])o2)n1`: the inhibition was 60.5% (active).

As for `Cc1nn(-c2ccc([N+](=O)[O-])cc2)c(N)c1-c1ccccc1`, the inhibition is 62.8% (active).

Take `CCCCN(CC)C(=O)C1CCCN(S(=O)(=O)c2cccc3nsnc23)C1` (stereo unspecified): the inhibition is 39.7% (active).

`CC(=O)Nc1ccc(/C=N/NC(=O)c2cccs2)cc1`: the inhibition was 18.1%.

For the molecule `CCC1(CC)Cc2ccccc2-c2nc3ccccc3c(=O)n21`, the inhibition was 8.19%.

With `COc1ccc(OC)c2sc(NC(=O)C3COc4ccccc4O3)nc12` (stereo unspecified), the inhibition is 14.5%.

As for `Cc1noc(C)c1CSCC(=O)Nc1nc2ccc(Oc3ccccc3)cc2s1`, the inhibition was 76% (active).

On to `CC(=O)c1c(OCC(=O)N(C)C2CCCCC2)ccc2c(C)cc(=O)oc12`, for which the inhibition is 2.71%.

On to `CC1(C(=O)N/N=C/c2cc3c(cc2Br)OCO3)CC1(Br)Br` (stereo unspecified), for which the inhibition was 26.7%.

`CC1Sc2ccc(C(=O)NCc3ccccc3Cl)cc2NC1=O` (stereo unspecified): the inhibition was 1.56%.

`CC(=O)Nc1ccc(NC(=S)NC(=O)c2ccc([N+](=O)[O-])c(C)c2)cc1`: the inhibition is 4.21%.

As to `CC(=O)OCCC(C)C`, the inhibition was 3.23%.

With `C=CCn1c(SCc2cc(C(=O)OC)c(C)o2)nnc1-c1ccncc1`, the inhibition is 18.3%.

Turning to `O=C(NCc1ccccc1Cl)C1CCCN1S(=O)(=O)c1ccc(F)cc1` (stereo unspecified), the inhibition was 2.31%.

Regarding `COc1ccc(CCOC2OC(CO)C(OC(=O)/C=C/c3ccc(O)c(OC)c3)C(O[C@H]3O[C@@H](C)[C@H](O)[C@@H](O)[C@H]3O)C2O)cc1O` (stereo partly specified), the inhibition was 3.08%.

For the molecule `CCOC(=O)[C@@H]1[C@H]2COc3ccc(Br)cc3[C@H]2N2C(=O)N(c3ccc(C)cc3)C(=O)[C@@]12C`, the inhibition is 10.5%.

As to `COc1ccccc1-n1c(-c2cc(-c3ccco3)[nH]n2)n[nH]c1=S`, the inhibition is 4.56%.

Take `CC(=O)Oc1ccc(C(C)=O)c2c1OCCO2`: the inhibition was 88.7% (active).

Consider `Cc1noc(C)c1NC(=O)Nc1ccc2c(c1)C(=O)N([C@H](C)CO)C[C@H](C)[C@@H](CN(C)C(=O)Nc1ccc(C(F)(F)F)cc1)O2`, for which the inhibition is 7.42%.

As to `COc1ccc(CNc2nc3c(c(=O)[nH]c(=O)n3C)n2Cc2ccccc2)cc1`, the inhibition is -5.7%.

As for `Cc1ccc(S(=O)(=O)N2[C@@H](c3ccc(Br)cc3)C(C(=O)O)=C[C@H]2CC2CCCC2)cc1`, the inhibition is 31.2%.
